{"source": "PubChem BioAssay (NCATS)", "note": "“And” between values parts separate entries of the source, which are not always exact repeats. Equal values may be shown once. Inconclusive results are not listed. The source made the active and inactive calls.", "data": [{"molecular_target": "Glucocorticoid receptor (Homo sapiens) (UniProt P04150)", "sequence (P04150 whole entry, looked up)": "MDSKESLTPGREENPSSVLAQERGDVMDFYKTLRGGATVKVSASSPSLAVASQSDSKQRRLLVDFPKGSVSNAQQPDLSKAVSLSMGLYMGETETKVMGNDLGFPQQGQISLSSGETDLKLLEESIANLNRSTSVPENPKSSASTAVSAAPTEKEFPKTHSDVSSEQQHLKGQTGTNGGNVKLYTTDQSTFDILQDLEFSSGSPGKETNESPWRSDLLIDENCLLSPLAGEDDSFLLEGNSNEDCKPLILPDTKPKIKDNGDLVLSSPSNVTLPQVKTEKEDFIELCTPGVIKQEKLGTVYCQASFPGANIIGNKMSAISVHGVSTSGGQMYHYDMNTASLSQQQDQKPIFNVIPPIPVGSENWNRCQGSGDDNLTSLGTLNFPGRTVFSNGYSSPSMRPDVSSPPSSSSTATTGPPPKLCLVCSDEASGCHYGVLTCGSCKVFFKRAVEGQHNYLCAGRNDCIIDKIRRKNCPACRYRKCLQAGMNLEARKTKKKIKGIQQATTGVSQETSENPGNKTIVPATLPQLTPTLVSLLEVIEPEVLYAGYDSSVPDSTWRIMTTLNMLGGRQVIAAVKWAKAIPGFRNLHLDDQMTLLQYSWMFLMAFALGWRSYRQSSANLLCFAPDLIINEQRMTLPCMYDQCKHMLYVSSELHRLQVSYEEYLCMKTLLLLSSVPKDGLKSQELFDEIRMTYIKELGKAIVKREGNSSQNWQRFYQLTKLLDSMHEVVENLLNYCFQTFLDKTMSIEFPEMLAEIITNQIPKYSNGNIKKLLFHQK", "test": "qHTS assay for small molecule antagonists of glucocorticoid receptor signaling (AID 588533; active = well fitted inhibition curve with a large enough effect in the signal ratio, with a control signal flat, not every such curve was filed as active; the % refers to the signal ratio;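 also: cells stimulated with 2 nM dexamethasone as agonist; % is scaled to controls: 0 for no effect and ±100 for the full control effect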)", "conditions": "HeLa MMTV-bla, GRE beta-lactamase ratio, antagonist mode, 18 h; series mostly up to 76.8 µM", "outline": "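Antagonist-mode qHTS: compound titrations added to GRE-bla HeLa cells, then dexamethasone 2 nM final; 18 h, 37 C. CCF4 FRET fluorescence normalized to dexamethasone and DMSO; IC50 from Hill fit.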", "values": [{"smiles": "OCC(O)CO", "Potency": "inactive"}, {"smiles": "OB(O)O", "Potency": "inactive"}, {"smiles": "Cc1ccc(S(=O)(=O)NCl)cc1", "Potency": "inactive"}, {"smiles": "N[C@@H](Cc1cc(I)c(Oc2ccc(O)c(I)c2)c(I)c1)C(=O)O", "Potency": "inactive"}, {"smiles": "Cc1ncc[nH]1", "Potency": "inactive"}, {"smiles": "CCCCCCCCCCCCCCCCCC(=O)OC[C@@H](O)[C@H]1OC[C@H](O)[C@H]1O", "Potency": "inactive"}, {"smiles": "O=P(O)(O)O", "Potency": "inactive"}, {"smiles": "C=CC(C)(O)CC/C=C(\\C)CCC=C(C)C", "note": "(centres undefined)", "Potency": "inactive"}, {"smiles": "CC(C)CCCCCCc1ccc(O)cc1", "Potency": "inactive"}, {"smiles": "[O-][N+](=Nc1ccccc1)c1ccccc1", "Potency": "inactive"}, {"smiles": "C[C@H](CCC(=O)O)[C@H]1CC[C@H]2[C@@H]3[C@H](O)C[C@@H]4C[C@H](O)CC[C@]4(C)[C@H]3C[C@H](O)[C@]12C", "Potency": "inactive"}, {"smiles": "O=c1n(CC2CO2)c(=O)n(CC2CO2)c(=O)n1CC1CO1", "note": "(centres undefined)", "Potency": "inactive"}, {"smiles": "O=C(OCc1ccccc1)c1ccc(O)cc1", "Potency": "inactive"}, {"smiles": "Nc1ccc(N=Nc2ccccc2)c(N)n1", "Potency": "inactive"}]}, {"test_system": "not listed separately", "test": "qHTS assay for small molecule antagonists of peroxisome proliferator-activated receptor delta signaling (AID 588535);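 also: cells co-treated with a PPAR-delta agonist as stimulator during compound exposure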", "conditions": "HEK293T PPARd-UAS-bla, beta-lactamase FRET ratio, 18 h; 460 nm channel", "outline": "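Inhibition of PPAR-delta response element-driven beta-lactamase expression is measured in HEK293T cells exposed to a compound titration series for 18 hrs at 37 C. Half-maximal inhibition comes from Hill equation fitting.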", "values": [{"smiles": "CO", "max response": "-4.23%"}, {"smiles": "NCCN", "max response": "42.1%"}, {"smiles": "CCCCO", "max response": "1.82%"}, {"smiles": "CC1=CC(=O)NS(=O)(=O)O1", "max response": "2.47% and 22.8%"}, {"smiles": "OC[C@H]1O[C@@](CO)(O[C@H]2O[C@H](CO)[C@@H](O)[C@H](O)[C@H]2O)[C@@H](O)[C@@H]1O", "max response": "-16.8%"}, {"smiles": "CCCCC(CC)COS(=O)(=O)O", "note": "(centres undefined)", "max response": "-7.66%"}, {"smiles": "CO[C@@H]1[C@H](OC(=O)/C=C/C=C/C=C/C=C/C(=O)O)CC[C@]2(CO2)[C@H]1[C@@]1(C)O[C@@H]1CC=C(C)C", "max response": "39.3%"}, {"smiles": "Cc1ccc(S(=O)(=O)O)cc1C", "max response": "-12.1%"}, {"smiles": "Oc1cccc(O)c1O", "max response": "-13.9%"}, {"smiles": "CCCCC", "max response": "25%"}, {"smiles": "OCC(O)CO", "max response": "-8.63%"}, {"smiles": "OCl", "max response": "-10.3%"}, {"smiles": "OB(O)O", "max response": "1.13%"}, {"smiles": "COC(=O)c1ccccc1O", "max response": "-8.84% and 15.6%"}, {"smiles": "Cc1ccc(S(=O)(=O)NCl)cc1", "max response": "-27%"}, {"smiles": "C[Si](C)(C)O[Si](C)(C)C", "max response": "8.43%"}, {"smiles": "Nc1ncnc2c1ncn2[C@H]1CC[C@@H](CO)O1", "max response": "-13.3% and 61.6%"}, {"smiles": "N[C@@H](Cc1cc(I)c(Oc2ccc(O)c(I)c2)c(I)c1)C(=O)O", "max response": "53.8%"}, {"smiles": "Cc1ncc[nH]1", "max response": "34.3%"}, {"smiles": "CCCCCCCCCCCCCCCCCC(=O)OC[C@@H](O)[C@H]1OC[C@H](O)[C@H]1O", "max response": "30.1%"}, {"smiles": "CC(C)[C@@H]1CC[C@@H](C)C[C@H]1O", "max response": "-3.98%"}, {"smiles": "Nc1nccs1", "max response": "-9.51%"}, {"smiles": "C=CC(C)(O)CC/C=C(\\C)CCC=C(C)C", "note": "(centres undefined)", "max response": "18.5%"}, {"smiles": "C/C=C/C=C/C(=O)O", "max response": "0.118%"}, {"smiles": "CC(C)CCCCCCc1ccc(O)cc1", "max response": "-43.1%"}, {"smiles": "[O-][N+](=Nc1ccccc1)c1ccccc1", "max response": "22.2%"}, {"smiles": "CC(C)O", "max response": "15.2%"}, {"smiles": "CN(CCO)CC(O)Cn1cnc2c1c(=O)n(C)c(=O)n2C", "note": "(centres undefined) (tested in a mixture with another compound)", "max response": "15.9%"}, {"smiles": "c1ccc2ccccc2c1", "max response": "-2.63% and 30.7%"}, {"smiles": "Nc1ccc(N=Nc2ccccc2)c(N)n1", "max response": "-2.71% and -25%"}]}]}
